Screening data deposited in PubChem BioAssay by National Center for Advancing Translational Sciences (NCATS).
HepG2 tox: HepG2 cytotoxicity, counter-screen for TGF-b inhibitors | 0.76% of 410,000 active | HepG2 CAGA-GFP viability, ATP luminescence, 18 h | Potency, µM (highest dose often 46.1 µM), for inactives: at the highest dose activity change, negative = cytotoxicity, actives largely listed as cytotoxic; note: potency is the fitted concentration of half-maximal effect
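HepG2 CAGA-GFP cells (1000/well, DMEM with 1% FBS) received compound, then TGF-beta at 500 pg/mL final, and were incubated 18 hours at 37 degrees C. Viability was read by CellTiter-Glo luminescence. Media-only wells were set as complete cell-killing and DMSO as no toxicity.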
IL1B secr inh: blocks inflammasome-driven IL-1 beta release | THP-1 LPS/ATP IL-1B secretion, AlphaLISA, 16 h; hits give low values | activity change, % at 57.5 µM | 4.7% of 360,000 active | AID 743279; in the data active = activity change below about -50%; inconclusive = mostly about -30% to -49%; note: % is set by controls: 0 for no effect and ±100 for the full control effect
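Secreted IL-1B measured by AlphaLISA bead assay after 16 h compound exposure of THP-1 cells; compounds (final up to 57.5 uM) added 1 h before LPS (250 ng/mL) and ATP (1.25 mM) stimulation; lower signal means less secretion.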
TGFb SMAD3 inh: blocks TGF-b signaling; 1.2% of 410,000 active; AID 588855; Potency, µM (series often up to 46.1 µM), inactives show at the highest dose activity, negative = inhibition, actives largely listed as inhibitors; HepG2 CAGA-GFP TGF-b/SMAD3 reporter, GFP fluorescence, 18 h; TGF-beta stimulated, 500 pg/mL final; note: potency is the fitted concentration of half-maximal effect; % is set by controls: 0 for no effect and ±100 for the full control effect; nearly all actives have a fitted effect of over 65% in size
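Smad-responsive CAGA-GFP expression was quantified in HEPG2 cells exposed to compounds and 500 pg/mL final TGF-beta for 18 h at 37 degrees C; unstimulated wells defined full inhibition.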
Giardia kill: kills Giardia lamblia. Giardia lamblia trophozoite viability. activity change, % at 7.66 µM, hits read low. 0.15% of 340,000 active; in the data active = activity change below about -80%; inconclusive = between about -30% and that limit;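 note: parasites exposed to compound for two days anaerobically before the ATP read; % is set by controls: 0 for no effect and ±100 for the full control effect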
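Luminescence from cellular ATP indicates surviving trophozoites (100 cells/well) following 48 hrs anaerobic compound treatment at 37 deg C; signal develops 15-30 min at room temperature.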
HT1080 IDH1KD tx: toxicity to HT-1080 IDH1 knockdown cells (counter line). AID 686971. HT-1080 IDH1 knockdown viability, ATP luminescence, 48 h. Potency, µM (top dose mostly 46.1 µM), without a hit: at the highest dose activity, negative = toxicity, usual class: cytotoxic. 2% of 360,000 active;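 note: potency is the fitted concentration of half-maximal effect; 0% = DMSO wells and -100% = cell-free medium wells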
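Viability of IDH1-knockdown HT-1080 fibrosarcoma cells was assessed by CellTiter-Glo after 48 h at 37 °C with titrated compound; concentration-effect curves were classified by fit quality and response size.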
HT1080NT lethal: kills 2HG-producing HT-1080-NT fibrosarcoma cells; HT-1080-NT fibrosarcoma viability, CellTiter-Glo ATP luminescence, 48 h; AID 686970; 1.6% of 360,000 active; Potency, µM (highest dose often 46.1 µM), for inactives: at the highest dose activity, negative = less viability, actives largely listed as cytotoxic;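 note: NT is the 2HG producing partner of a matched IDH1 knockdown line; potency is the fitted concentration of half-maximal effect; 0% = DMSO-treated cells and -100% = media-only wells without cells; nearly all actives have a fitted effect of over 55% in size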
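Viability by CellTiter-Glo luminescence after 48 h compound exposure at 37C of HT-1080-NT cells (750/well, RPMI, 5% FBS). % activity scaled between DMSO wells and medium-only wells, then curve-fitted and categorized by curve class.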
Starred values were filed as active, the others as inactive; i = inactive; ? = inconclusive; · = no result shown. The list is not random: actives were taken first. Their share in the collection is about 6.5%. Unless noted, calls come from the whole dose curve; as a rule, active = well fitted curve in the direction sought with a large enough effect; inconclusive = small, poorly fitted or top-dose-only effect, or another doubt; inactive = no such curve, though single readings can be large; an effect the other way counts as inactive or inconclusive.

SMILES	HepG2 tox	IL1B secr inh	TGFb SMAD3 inh	Giardia kill	HT1080 IDH1KD tx	HT1080NT lethal
CCN(CC)S(=O)(=O)c1cc(C(=O)Nc2ccccc2[N+](=O)[O-])ccc1Cl	-33.0%	-88.9*	15.8µM*	2.2	?	-24.4%
CN(C(=O)COC(=O)c1ccc(-c2ccc(O)cc2)cc1)C1CCS(=O)(=O)C1 (configuration not stated)	-2.4%	1.0	-11.2%	0.0	18.4µM*	6.51µM*
O=C(c1ccc(-c2ccc([N+](=O)[O-])cc2)o1)N1CCCCCCC1	-62.8%	-53.8*	?	1.5	-5.2%	?
O=C(NCC1CCCO1)c1ccc(COc2ccccc2Br)cc1 (configuration not stated)	-22.7%	?	14.3%	7.7	-23.9%	?
COc1ccc(CNC(=O)CN(c2cc(C)cc(C)c2)S(=O)(=O)c2c(C)[nH]c(=O)[nH]c2=O)cc1	3.1%	-18.5	-6.6%	25.2	4.0%	0.2%
C[C@H](O)Cc1cc2ccccc2c(=O)o1	-6.9%	3.8	?	6.1	2.4%	2.4%
COc1ccc(/C=C/C(=O)c2ccc(NC(=O)c3cccs3)cc2)cc1OC	-41.1%	-65.8*	0.0%	6.3	-26.2%	?
Cc1ccc(-n2c(-c3ccco3)nc3c(cnn3-c3ccccc3C)c2=O)cc1	-4.8%	5.5	?	6.7	4.4%	-1.7%
COc1cc(/C=N/NC(N)=O)ccc1OCC(=O)N1C(C)CCCC1C (configuration not stated)	-8.6%	12.0	-4.7%	12.7	0.4%	1.4%
CCOC(=O)c1nnn(-c2nonc2-n2cccc2)c1CCl	-20.2%	-116.5*	?	-2.0	?	?
N/C(=N\OCC(=O)Nc1ccc(F)c(Cl)c1)c1ccccc1	-32.1%	-2.1	-20.4%	6.4	-10.9%	-21.0%
Cc1ccc(Nc2nc(N)c([N+](=O)[O-])c(N3CCOCC3)n2)cc1C	-9.6%	-3.0	1.7%	-4.5	-1.3%	-1.8%
O=C(N/N=C/c1ccc(O)c(O)c1)c1cc(-c2ccccc2)nc2ccccc12	-34.2%	60.8	-0.4%	-4.2	-28.0%	-9.9%
COc1ccc(NC(=O)c2sccc2SCc2cccc(C(F)(F)F)c2)cc1	-29.1%	-20.1	?	-14.0	8.91µM*	?
CC(=O)NC1=C(Nc2ccc(N(C)C)cc2)C(=O)c2ccccc2C1=O	-23.2%	29.9	-28.3%	-0.6	13µM*	?
C=CCNc1nc(Nc2ccc(OC)c(OC)c2)c2sc(-c3ccccc3)cc2n1	-28.2%	-108.3*	-21.0%	·	5.8µM*	5.17µM*
Cc1cccc(Nc2nnc(SCC(=O)NC3CCCc4ccccc43)s2)c1 (configuration not stated)	-11.7%	-54.9*	?	-27.5	?	-29.2%
Cc1cc(C(=O)N[C@H](c2ccccc2)[C@@]2(C)C[C@@H]2[C@@H](C)C(=O)Nc2ccc3ccccc3c2)no1	-13.8%	-53.7*	?	13.1	-2.2%	-4.3%
COc1cccc(OC)c1OCCCN1CCC(Cc2ccccc2)CC1	-16.5%	-65.3*	3.4%	-3.9	?	-23.8%
Cn1cc(/C=C/c2cc[n+](C)cc2)c2cc(Cl)ccc21	-6.3%	-60.4*	102.3%	7.1	?	-14.9%
CC1(C(=O)Nc2ccc3ccccc3c2)CCC(=O)N1CC(F)(F)F (configuration not stated)	-12.9%	-18.0	-31.2%	·	5.4%	11.1%
CC/C(=N/NC(=O)c1ccc2c(c1)OCO2)c1ccccc1O	-39.4%	225.8	2.51µM*	2.6	23.1µM*	-19.2%
N#Cc1c(N)nc(Sc2ccc(Cl)cc2)c(C#N)c1-c1ccccc1Cl	-18.9%	-96.2*	-20.9%	-9.6	?	?
COc1ccc(-c2ccc(C(=O)NCc3ccco3)c3occc23)c(C)c1	-20.4%	-53.2*	?	·	?	?
CCC(=O)NC(c1cccs1)c1ccc2cccnc2c1O (configuration not stated)	0.8%	111.8	1µM*	5.0	?	?
COc1ccc(C)cc1NC(=O)C(c1ccccc1)N1CCN(CC(=O)N2CCCC2)CC1 (configuration not stated)	-10.2%	27.1	-1.2%	12.3	4.9%	-1.5%
